Data as given in PubChem BioAssay.

Experiment: binders of probe aFSTL3 on microarray, primary screen, stem cell growth factor project, biochemical, small-molecule microarray, fluorescence 635/667 (AID 1064);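 also: measures binding of the biotinylated anti-FSTL3 antibody to printed compounds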
Details: higher = more signal

Row | SMILES | composite z-score
1 | COCCOC(=O)N1C(=O)[C@@]2(c3cc(C#Cc4ccc(OC)cc4)ccc31)[C@H](C(=O)N1CCN(c3ncccn3)CC1)[C@H]1C(=O)O[C@H](c3ccccc3)[C@H](c3ccccc3)N1[C@@H]2c1ccc(O)cc1 | 0.104
2 | COC(=O)C(CC#Cc1ccc2c(c1)[C@]1(C(=O)N2)[C@H](C(=O)NC[C@H](O)c2ccccc2)[C@H]2C(=O)O[C@H](c3ccccc3)[C@H](c3ccccc3)N2[C@@H]1c1ccc(OCCO)cc1)C(=O)OC | 1.4
3 | O=C1C2C=CC(C(O)c3ccc(-c4ccccc4)s3)N(n3cnnc3)C2C(=O)N1Cc1ccccc1 (configuration not stated) | 0.0626
4 | O=c1cccc(C=Cc2ccccc2)o1 | 0.236
5 | C=C(C(=O)CC[C@H](OC(C)=O)c1ccc(OCCO)cc1)C(C)C | -0.398
6 | CCCC[C@H]1OB(O)C[C@H]2C1=C(C)C[C@H]1C(=O)N(Cc3ccccc3)C(=O)[C@H]12 | -0.573
7 | CCCCC(CC)C(O)C1C=CC2C(=O)N(c3ccccc3)C(=O)C2N1Nc1ccccc1 (configuration not stated) | 0.0807
8 | O=C(OCCF)C1=CCC(c2cccc(Cl)c2)O1 (configuration not stated) | -0.422
9 | COCC1=C2[C@@H](CCc3ccccc3)OB(O)C[C@@H]2[C@@H]2C(=O)N(Cc3ccccc3)C(=O)[C@@H]2C1 | -0.505
10 | CC(C)C[C@@H]1NC(=O)[C@H]2C[C@@H](C(=O)NCCCCCNC(=O)CS)[C@@H](c3cccc(OCCO)c3)N2C1=O | -0.197
11 | COc1ccc(CCN2C(=O)[C@@]3(Cc4ccccc42)c2ccccc2C(=O)N(Cc2ccccc2Cl)[C@H]3c2ccc(CO)cc2)cc1 | 0.451
12 | CCCCCN1CC=CC23O[C@@H]4C=CCOC(=O)[C@@H]4[C@H]2C(=O)N(CCCO)[C@@H]3C1=O (some centres not stated) | -0.295
